{"source": "the supplement of paper PMC11417369", "note": "Over roughly 25,000 sequences, “ln(normalized median fluorescence intensity)” has its median near 9.7; the highest 2% begin near 11. Many of the other results were omitted from the sample, so the highest values are more common in it than they were."}
{"tested_on": "PfAP2-HC AP2 domain (GST-tagged)", "test": "gcPBM binding intensity (ln(normalized median fluorescence intensity)); higher = stronger DNA binding", "method_in_brief": "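Probes on an Agilent 4 × 180k array were primer-extended, double-stranded and 36 bp long, taken from intergenic genomic regions, with negative controls added. GST-tagged P. falciparum DNA-binding domains from E. coli, about 25 μg on average, were applied to the array for 1 h in 1× PBS containing 1% milk, 0.2 mg/ml BSA, 0.5% salmon testes DNA and 0.03% Triton X-100. Binding intensity, obtained after Alexa488 anti-GST antibody detection and a 488 nm scan, is the highest Masliner-normalised natural-log median intensity across replicate spots of either probe orientation.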"}
{"sequence": "TATATATATATATATACACACACACTAATAAAAAAA [CACACA_site8426]", "gcPBM binding intensity (ln)": 11}
{"sequence": "AAGAATTATAGAAACACACATACATACAGACATACA [CACACA_site1943]", "gcPBM binding intensity (ln)": 10.1}
{"sequence": "AAAAAATTAAAAATACGTACATATATACATATATAT [XGTACX_site4621]", "gcPBM binding intensity (ln)": 9.71}
{"sequence": "AGCACAGACGGACACACACACACACCCACAGACACA [CACACA_site4358]", "gcPBM binding intensity (ln)": 11.4}
{"sequence": "TACAAATATGGACACACACACATATTTATATTTATA [CACACA_site6420]", "gcPBM binding intensity (ln)": 11}
{"sequence": "AAAATGAACAAACACACACACATATATATATATATA [CACACA_site2403]", "gcPBM binding intensity (ln)": 11.2}
{"sequence": "TAATAATCCACAAGCACACACACACCCATATATATA [CACACA_site1267]", "gcPBM binding intensity (ln)": 10.8}
{"sequence": "AGGTTATATATGAACAAAAATAAAATATTCATAGGC [TGCATGCA_negctrl_site46]", "gcPBM binding intensity (ln)": 9.77}
{"sequence": "TTTAAATCGTTAAAAACACACAAAAAAAATCAATTA [CACACA_site2519]", "gcPBM binding intensity (ln)": 9.59}
{"sequence": "AGAAAGAAAGAATACACACACACATATATATATATC [CACACA_site3744]", "gcPBM binding intensity (ln)": 11.5}
{"sequence": "TATTAATACGGACACACACACACACTAGATAAAATA [CACACA_site4295]", "gcPBM binding intensity (ln)": 10.8}
{"sequence": "ATAAATATGGAGCACACACACATAAACATACATATA [CACACA_site421]", "gcPBM binding intensity (ln)": 11.1}
{"sequence": "TCAATAATAAAAAACACACACAAAAAAAAATAATTA [CACACA_site2798]", "gcPBM binding intensity (ln)": 10.2}
{"sequence": "TGCACCCACCAACACACACACAACTAAAAAATAATG [CACACA_site2566]", "gcPBM binding intensity (ln)": 10.5}
{"sequence": "AGAAAAGAAATTAGTTGTACTCTGATGAATTATCCT [XGTACX_site6284]", "gcPBM binding intensity (ln)": 9.5}
{"sequence": "TTATTTATTTATTATAGTTCACTTGAAAATACAAGA [CACACA_negctrl_site1480]", "gcPBM binding intensity (ln)": 9.38}
{"sequence": "AATATAAAAATGTTTACACACACACGGAAATATATT [CACACA_site7226]", "gcPBM binding intensity (ln)": 10.3}
{"sequence": "TCCAAATGTTTGCGTTGTACTCTTTTTTTAAAACTA [XGTACX_site5148]", "gcPBM binding intensity (ln)": 9.73}
{"sequence": "TATATATATAAAAAAAGTACGTATTTAATAAAAATA [XGTACX_site4992]", "gcPBM binding intensity (ln)": 9.88}
{"sequence": "TTAATAACAAAATAAACACACATATATAAATACACA [CACACA_site6849]", "gcPBM binding intensity (ln)": 10.5}
{"sequence": "ATATACTATTAACCACATATGTGTGTTAATTTATAT [GTGCAC_negctrl_site315]", "gcPBM binding intensity (ln)": 9.79}
{"sequence": "TGTGCCCAAAATTATGCACACACCTAAAATTAATTT [CACACA_site2914]", "gcPBM binding intensity (ln)": 9.85}
{"sequence": "GTATCAAAAGAATACACACACACATACAGATATATA [CACACA_site5975]", "gcPBM binding intensity (ln)": 11.2}
{"sequence": "TTTTAAGAAAAAAAATGTACACATGAAAATAGTGAA [XGTACX_site5898]", "gcPBM binding intensity (ln)": 9.5}
{"sequence": "TGTAGTCTGGAGAAGAGTACACAGTATCTGGTAGCT [XGTACX_site2036]", "gcPBM binding intensity (ln)": 9.72}
{"sequence": "AAAAAAAAACAAAAAAGTACAAAATAAAAATACGTT [XGTACX_site4566]", "gcPBM binding intensity (ln)": 9.75}
{"sequence": "AGGAAGGAAATAAATCAACACACATATATTATATAT [CACACA_site8678]", "gcPBM binding intensity (ln)": 9.87}
{"sequence": "TTTTTTTTTTTTACATGTACTTATTTTAAATATAAA [XGTACX_site805]", "gcPBM binding intensity (ln)": 9.71}
{"sequence": "TTTTCTAAAGTAAGTTAAGATATGCAAAAAAAAGAA [GTGCAC_negctrl_site242]", "gcPBM binding intensity (ln)": 9.62}
{"sequence": "ATTATAGACACGCGCACACACAACAAAAAAAAAAAA [CACACA_site9180]", "gcPBM binding intensity (ln)": 11.3}
{"sequence": "AAAAAAAACAGACACACACACATACAAAATATATAT [CACACA_site1449]", "gcPBM binding intensity (ln)": 10.7}
{"sequence": "GAAGTATTATTAAAGCTGCACTTTTCTAAAATAAAC [GTGCAC_site9429]", "gcPBM binding intensity (ln)": 9.5}
{"sequence": "GGATATAACAGACACACACACACATATAAATATATT [CACACA_site7866]", "gcPBM binding intensity (ln)": 10.6}
{"sequence": "ATAGATATAACATATGCATGTAAAATATAACCACTC [TGCATGCA_site60]", "gcPBM binding intensity (ln)": 9.97}
{"sequence": "ATTAGTGACATTATTACACACAAAAGAAAACAGAAA [CACACA_site3984]", "gcPBM binding intensity (ln)": 9.99}
{"sequence": "AACTCACGAGGACACACACACATATATATATATATA [CACACA_site4711]", "gcPBM binding intensity (ln)": 10.2}
{"sequence": "TATACTCATGGACACACACACATACACAGACATACA [CACACA_site5024]", "gcPBM binding intensity (ln)": 10.4}
{"sequence": "GTTATAGAAGCATTCACACACACACCCACATACACA [CACACA_site1465]", "gcPBM binding intensity (ln)": 11.2}
{"sequence": "GTAAGTTTGAATACACGTACAAATTTATTAAAGTCC [XGTACX_site6722]", "gcPBM binding intensity (ln)": 9.72}
{"sequence": "ATATATATTATGTGTGTGCACTTTTGTTATTATTAT", "gcPBM binding intensity (ln)": 10.2}
{"sequence": "ATTTATTTATGTATTTGTACGTATATATTTATGCAT [XGTACX_site5218]", "gcPBM binding intensity (ln)": 9.83}
{"sequence": "TTATTAAGTAAATCACATTTAATTTTTTTTTTTTTT [CACACA_negctrl_site1280]", "gcPBM binding intensity (ln)": 9.27}
{"sequence": "GTGTACAAAATATGGTAATAAAGTAGTTACATGAAT [CACACA_negctrl_site1775]", "gcPBM binding intensity (ln)": 9.86}
{"sequence": "ATAAAGAAATAAAGTTGTACATTATATATATATATA [XGTACX_site7729]", "gcPBM binding intensity (ln)": 9.61}
